The values below come from PubChem BioAssay AID488890 (Southern Research Specialized Biocontainment Screening …, 2010).

The campaign covered roughly 320,000 compounds. About 1,300 (0.41%) were called active. Not shown: some 3% with an inconclusive outcome. The rule behind the calls is not given here. The list is a sample of the results. Measured potencies and affinities stand elsewhere.

The inhibition is the drop in the measured response relative to a control, in per cent.

This experiment in a line: growth inhibition of non-replicating M. tuberculosis (AID 488890).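 Note: plate controls were DMSO cells for no effect and high antibiotic wells for full effect.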 The note with it: Mycobacterium tuberculosis non-replicating, at 25 µM, stronger effect = higher value.
For `Cc1cc2c(C)c(C)c(=O)[nH]c2cc1N`, the inhibition was determined as 6.16%. As for `Cc1occc1C(=O)NNC(=O)NC12CC3CC(CC(C3)C1)C2`, the inhibition came to 1.27%. To `O=C(NCc1ccccn1)c1cccc(S(=O)(=O)N2CCCCC2)c1` belongs -1.8%; to `COc1ccc(C(=O)NNC(=O)CCC(=O)NNC(=O)c2ccc(OC)cc2)cc1`, 8.31%. To `CCNc1nc(NCC)n2c(SCc3nc4ccccc4c(=O)[nH]3)nnc2n1` belongs 48.6%; to `Cn1c(=O)c(Oc2cc(Cl)cc(Cl)c2)nc2ccccc21`, 5.56%. To `Cc1ccc(N)cc1NC(=O)CN1CCOCC1` belongs 6.66%; to `CCOCCCNC(=O)C1CC(=O)N(C2CCCC2)C1` (configuration not stated), -5.49%; to `CSc1ncccc1C(=O)OCC(=O)N1CCCC1`, 39.6%. For `COc1cccc(C(=O)COC(=O)c2ccc(NC(C)=O)cc2)c1`, the inhibition was 61.7%. For the molecule `CCN(CC)S(=O)(=O)c1cc(C(=O)N=c2sccn2C)ccc1OC`, the inhibition came to 20.4%. The result for `CCOC(=O)N1CCN(Cc2ccccc2Cl)CC1` reads 10.7%; that for `O=[N+]([O-])c1cc(CN2CCCC2)c2cccnc2c1O`, -4.52%. The result for `OCCN1CCN(Cc2cc(Cl)c3cccnc3c2O)CC1` reads 66%; that for `O=C(Oc1c(Cl)cc(Cl)c2cccnc12)N1CCOCC1`, 2.11%. The result for `CCOC(=O)N1CCN(Cc2ccc(O)c3ncccc23)CC1` reads 56.8%; that for `CN1CCN(Cc2cc(Cl)c3cccnc3c2OC(=O)c2cccs2)CC1`, 51%.

As to `COCCCNC(=O)c1ccc2c(c1)ncn2-c1ccc(C)cc1C`, the inhibition was 5.06%. To `Cc1ccc(NC(=O)CN2C(=O)NC3(CCCC3)C2=O)nc1` belongs -25.1%. The result for `COc1ccccc1OCC(=O)/C=C1/N(C)c2ccccc2C1(C)C` reads 17.5%; that for `NS(=O)(=O)c1ccc(CCNC(=O)C2COc3ccccc3O2)cc1` (configuration not stated), 7.64%; that for `COc1ccc(CCN2C(=O)CC(N3CCN(S(=O)(=O)c4ccccc4)CC3)C2=O)cc1OC` (configuration not stated), 13.8%. To `CCC(C)[C@H](NC(=O)c1cc2cc(Cl)ccc2n1C)C(=O)N1CCC(C(=O)O)CC1` (some centres not stated) belongs 0.12%; to `COc1cccc(CNC(=O)CN2CCC(c3nc4ccc(C)cc4[nH]3)CC2)c1`, 6.15%; to `FC(F)(F)c1cccc(CON=C2CCN(c3ncc(C(F)(F)F)cc3Cl)CC2)c1`, -8.15%.

Turning to `O=C(Nc1cc(Cl)ccc1Cl)c1ccc(OC(=O)c2ccco2)cc1`, the inhibition was 49.5%. As to `O=C(Nc1cc(Cl)ccc1Cl)c1ccco1`, the inhibition is -1.55%. With `CN(Cc1ccc2c(c1)OCCO2)C(=O)CSc1ncnc2sccc12`, the inhibition turned out to be 25.8%.

Take `CCCc1cc(=O)[nH]c(SCC(=O)c2cc(C)n(CC(F)(F)F)c2C)n1`: the inhibition turned out to be 6.27%. The result for `COc1cccc(-n2ccnc2SCC(=O)Nc2ccccc2)c1` reads 2.78%. Take `O=C(N/N=C\c1ccc(O)c([N+](=O)[O-])c1)C1COc2ccccc2O1` (configuration not stated): the inhibition is 57%.

Regarding `O=C(N/N=C/c1cccc([N+](=O)[O-])c1)C1COc2ccccc2O1` (configuration not stated), the inhibition worked out at 29.6%. `CC(C)(C)c1ccc2c(c1)OC(C(=O)N/N=C/c1ccc([N+](=O)[O-])o1)CO2` (configuration not stated): the inhibition was 77.1%. The result for `O=C(N/N=C/c1c[nH]c2ccccc12)C1COc2ccccc2O1` (configuration not stated) reads 26.6%; that for `Cn1cccc1/C=N\NC(=O)C1COc2ccc(C(C)(C)C)cc2O1` (configuration not stated), 78.1%. To `O=C(N/N=C\c1ccc(-c2ccc([N+](=O)[O-])cc2)o1)C1COc2ccccc2O1` (configuration not stated) belongs 42.2%. To `CC(C)(C)c1ccc2c(c1)OC(C(=O)N/N=C\c1ccncc1)CO2` (configuration not stated) belongs 10.4%; to `C/C(=N\NC(=O)C1COc2ccccc2O1)c1ccc(Cl)s1` (configuration not stated), 76%; to `CC(C)CNS(=O)(=O)c1ccccc1C(=O)N1CCCCC1`, 8.8%. `C/C(=C\c1ccccc1)C(=O)N1CCN(c2cccc(C(F)(F)F)c2)CC1`: the inhibition was 22.2%. The result for `COc1ccc(N2CC(C)Cn3c2nc2c3c(=O)n(Cc3ccc(C)cc3)c(=O)n2C)c(OC)c1` (configuration not stated) reads 17.9%; that for `CCc1ccc(C(=O)NNC(=O)c2ccc3c(=O)n4c(nc3c2)CCC4)cc1`, -9.87%; that for `Cc1cc(OC(C)C(=O)Nc2ccccc2C(=O)N2CCCC2)ccc1Cl` (configuration not stated), 4.49%. The result for `O=C(/C=C/c1ccccc1)NCCc1ccccc1` reads 1.5%; that for `COc1ccc(N2CC(C(=O)OCC(=O)Nc3cccc(C)c3C)CC2=O)cc1` (configuration not stated), -1.13%; that for `Cn1c(N)c(C(=O)CNC2CCCCC2)c(=O)n(C)c1=O`, -15.1%.

`CCOC(=O)CNC(=O)CSc1nnc(C)c(=O)[nH]1`: the inhibition is -4.04%. Take `Cc1cc(C)c(S(=O)(=O)c2ccccc2C)c(OCCN(C)C)n1`: the inhibition is 6.46%. Regarding `CN(C)c1ccc(/C=N/NC(=O)C2COc3ccccc3O2)o1` (configuration not stated), the inhibition was determined as 1.59%. The result for `O=C(N/N=C/c1ccco1)C1COc2ccccc2O1` (configuration not stated) reads 4.17%; that for `CCCN1CCN(c2ccc([N+](=O)[O-])cc2C#N)CC1`, 2.83%.

For the molecule `CC1CC(=O)C(C2c3ccccc3CCN2C(=O)CCl)C(=O)C1` (configuration not stated), the inhibition was 14.6%. The result for `CN1CCCC(OC(=O)c2ccccc2Br)C1` (configuration not stated) reads -1.81%.

For `O=C1CC(N2CCN(c3ccccc3O)CC2)C(=O)N1Cc1ccccc1` (configuration not stated), the inhibition stood at 72%. To `CCN1C(=O)CC(N2CCC(C(=O)N3CCCCCC3)CC2)C1=O` (configuration not stated) belongs 77%. To `O=C(CC1C(=O)NCCN1Cc1cccc(Oc2ccccc2)c1)NCCc1ccncc1` (configuration not stated) belongs 12.8%; to `Cc1cccc(NC(=O)c2c(O)c3ccccc3n(C)c2=O)c1`, 13.4%; to `COc1ccc(C(=O)OCC(=O)NC(=O)NC(C)C)cc1OC`, -0.28%. Turning to `Cc1ccc(C(C)NC(=O)C2CCCO2)cc1C` (configuration not stated), the inhibition stood at 16.5%. To `CC(NC(=O)C1CCCO1)c1ccccc1` (configuration not stated) belongs 17.7%.

Take `COc1cc2ccccc2cc1C(=O)N1CCCCC1`: the inhibition came out at 12%. The result for `COC(=O)C1=C(C)N(Cc2ccccc2)C(=NCc2ccc(OC)cc2)N[C@H]1c1cccc(F)c1` reads 79.1%; that for `COC(=O)C1=C(C)N(Cc2ccccc2)C(=NCc2cc(OC)c(OC)c(OC)c2)N[C@H]1c1cccc(F)c1`, 65.1%.

For the molecule `C=CCn1c(O)c(/C=N/NC(=O)c2ccncc2)c(=O)[nH]c1=O`, the inhibition amounted to 58%. The result for `COc1ccccc1C(=O)CC(=O)c1ccccc1` reads 52.4%; that for `O=[N+]([O-])c1cnc2ccccc2c1`, -10.7%. To `Cc1nc2ccccc2c(=O)n1-c1cc([N+](=O)[O-])cc([N+](=O)[O-])c1` belongs 19.9%; to `Nc1c(-c2cccc([N+](=O)[O-])c2)nc2ccccn12`, 6.84%. The result for `O=c1c2ccccc2nc2ccccn12` reads -2.46%; that for `CCCOc1ccc(-c2nc(C#N)c(N3CCN(C)CC3)o2)cc1`, 30.2%. Consider `CCOc1ccc(CCNC(=O)COC(=O)CCC(=O)c2cccs2)cc1OCC`, for which the inhibition is 11.4%. To `Cc1ccc(/C(=N\S(=O)(=O)c2ccc(Br)cc2)Nc2ccccc2C)cc1` belongs -11%.
